Data published in article PMC7862700, “An all-to-all approach to the identification of sequence-specific readers for epigenetic DNA modifications on cytosine”.

Assays:
Test in all cases: DAPPL (digital affinity profiling via proximity ligation, sequencing); 10 mM Tris-HCl pH 7.5, 50 mM NaCl, 1 mM DTT, 4% glycerol, room temperature, 30 min; GST-TFs on glutathione beads, 16-mer random dsDNA library, 0.1% formaldehyde crosslink after washing; high values mean tight binding
Conditions in all cases: protein: recombinant; tags: N-terminal GST; dsDNA, one strand shown
[1] = biological target: SPIB (Homo sapiens, UniProt Q01892 1-262)
Procedure, shortened: (§1)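 Pools were built from human transcription factors expressed in yeast as GST fusions, captured on glutathione beads and DNA-barcoded, along with a tag-only sample. Incubation with 200 nmole of a 16-mer random double-stranded DNA library lasted 30 min at room temperature in Tris/NaCl/DTT/glycerol buffer, and was followed by washing, 0.1% formaldehyde crosslinking, proximity ligation, PCR amplification and Illumina NextSeq500 sequencing. Binding signal is the quotient of each hexamer's read frequency for a factor and its frequency for the tag-only sample.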

[2] = biological target: T1, SPIC (Homo sapiens, UniProt Q8N5J4 1-248)
T1 sequence: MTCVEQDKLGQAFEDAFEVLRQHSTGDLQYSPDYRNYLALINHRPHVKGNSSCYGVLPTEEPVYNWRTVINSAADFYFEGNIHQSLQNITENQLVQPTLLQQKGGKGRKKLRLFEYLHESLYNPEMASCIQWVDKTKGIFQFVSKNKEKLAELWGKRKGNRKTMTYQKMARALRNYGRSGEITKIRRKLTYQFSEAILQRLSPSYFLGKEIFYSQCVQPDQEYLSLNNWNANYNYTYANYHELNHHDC
Procedure, shortened: as §1

[3] = biological target: T2, ELK4 (Homo sapiens, UniProt P28324-2 1-405)
T2 sequence: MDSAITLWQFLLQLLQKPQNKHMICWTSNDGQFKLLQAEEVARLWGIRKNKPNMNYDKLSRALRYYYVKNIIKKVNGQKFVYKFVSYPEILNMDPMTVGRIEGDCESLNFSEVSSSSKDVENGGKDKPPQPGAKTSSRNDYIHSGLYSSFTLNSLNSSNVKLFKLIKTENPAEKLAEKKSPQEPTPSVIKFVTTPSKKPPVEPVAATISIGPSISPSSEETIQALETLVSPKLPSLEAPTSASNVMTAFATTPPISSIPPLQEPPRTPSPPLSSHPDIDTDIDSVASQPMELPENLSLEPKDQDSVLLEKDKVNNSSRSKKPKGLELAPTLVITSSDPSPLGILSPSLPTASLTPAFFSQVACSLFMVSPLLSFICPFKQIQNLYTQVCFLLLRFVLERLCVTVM
Procedure, shortened: as §1

[4] = biological target: T3, ETV2 (Homo sapiens, UniProt O00321 1-342)
T3 sequence: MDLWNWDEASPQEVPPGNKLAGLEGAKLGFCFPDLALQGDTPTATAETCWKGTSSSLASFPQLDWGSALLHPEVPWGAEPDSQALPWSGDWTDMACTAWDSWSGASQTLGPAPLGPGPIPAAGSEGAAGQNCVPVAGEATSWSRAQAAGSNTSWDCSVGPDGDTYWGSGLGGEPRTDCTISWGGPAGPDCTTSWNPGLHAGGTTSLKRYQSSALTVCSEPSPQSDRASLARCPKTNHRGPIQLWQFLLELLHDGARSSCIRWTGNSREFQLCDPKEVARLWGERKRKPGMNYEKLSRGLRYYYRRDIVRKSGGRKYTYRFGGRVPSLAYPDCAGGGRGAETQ
Procedure, shortened: as §1

[5] = biological target: CRX (Homo sapiens, UniProt O43186 1-299)
Procedure, shortened: as §1

[6] = biological target: T4, ERF (Homo sapiens, UniProt P50548 1-548)
T4 sequence: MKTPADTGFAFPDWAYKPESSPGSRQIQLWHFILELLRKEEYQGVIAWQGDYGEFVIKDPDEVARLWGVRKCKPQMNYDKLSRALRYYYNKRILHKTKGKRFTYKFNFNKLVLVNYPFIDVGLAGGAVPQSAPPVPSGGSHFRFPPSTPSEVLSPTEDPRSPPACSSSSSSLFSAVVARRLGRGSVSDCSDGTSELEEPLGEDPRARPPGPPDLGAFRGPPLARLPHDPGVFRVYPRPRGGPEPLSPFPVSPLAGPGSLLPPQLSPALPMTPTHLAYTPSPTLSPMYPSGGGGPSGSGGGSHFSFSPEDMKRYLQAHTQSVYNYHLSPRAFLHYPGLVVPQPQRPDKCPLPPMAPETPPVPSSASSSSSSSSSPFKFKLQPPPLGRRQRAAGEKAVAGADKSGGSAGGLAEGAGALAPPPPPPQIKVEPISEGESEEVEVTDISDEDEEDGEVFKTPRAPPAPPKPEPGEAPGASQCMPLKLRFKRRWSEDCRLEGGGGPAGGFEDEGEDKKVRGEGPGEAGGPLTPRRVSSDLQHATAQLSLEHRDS
Procedure, shortened: as §1

[7] = biological target: T5, ETV3 (Homo sapiens, UniProt P41162-2 1-143)
T5 sequence: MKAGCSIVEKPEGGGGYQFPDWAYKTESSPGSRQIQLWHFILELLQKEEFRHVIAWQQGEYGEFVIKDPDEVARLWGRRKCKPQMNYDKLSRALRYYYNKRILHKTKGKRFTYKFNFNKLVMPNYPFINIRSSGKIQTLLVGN
Procedure, shortened: as §1

[8] = biological target: T6, GABPA (Homo sapiens, UniProt Q06546 1-454)
T6 sequence: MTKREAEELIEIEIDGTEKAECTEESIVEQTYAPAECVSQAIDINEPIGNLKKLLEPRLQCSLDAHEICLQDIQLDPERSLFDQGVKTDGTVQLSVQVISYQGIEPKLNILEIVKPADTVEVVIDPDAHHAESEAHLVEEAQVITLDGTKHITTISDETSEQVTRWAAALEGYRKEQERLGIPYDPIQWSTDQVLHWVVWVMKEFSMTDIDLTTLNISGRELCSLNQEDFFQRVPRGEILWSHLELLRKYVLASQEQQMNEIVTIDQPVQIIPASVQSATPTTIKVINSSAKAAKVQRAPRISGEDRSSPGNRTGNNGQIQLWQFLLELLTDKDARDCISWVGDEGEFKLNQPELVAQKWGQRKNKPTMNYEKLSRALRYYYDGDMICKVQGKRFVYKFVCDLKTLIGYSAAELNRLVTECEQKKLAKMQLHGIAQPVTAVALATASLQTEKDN
Procedure, shortened: as §1

[9] = biological target: T7, EHF (Homo sapiens, UniProt Q9NZC4 1-300)
T7 sequence: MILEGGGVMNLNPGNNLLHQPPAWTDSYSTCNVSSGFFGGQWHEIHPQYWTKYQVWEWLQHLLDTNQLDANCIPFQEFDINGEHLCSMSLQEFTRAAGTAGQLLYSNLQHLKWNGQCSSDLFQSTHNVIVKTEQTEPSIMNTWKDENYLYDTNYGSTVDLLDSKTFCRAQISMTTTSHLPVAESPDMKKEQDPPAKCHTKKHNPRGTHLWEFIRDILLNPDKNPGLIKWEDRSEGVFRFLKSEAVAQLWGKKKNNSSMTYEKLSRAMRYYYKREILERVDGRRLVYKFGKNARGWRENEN
Procedure, shortened: as §1

[10] = biological target: SPI1 (Homo sapiens, UniProt P17947 1-270)
Procedure, shortened: as §1

[11] = biological target: T8, ELK3 (Homo sapiens, UniProt P41970 1-407)
T8 sequence: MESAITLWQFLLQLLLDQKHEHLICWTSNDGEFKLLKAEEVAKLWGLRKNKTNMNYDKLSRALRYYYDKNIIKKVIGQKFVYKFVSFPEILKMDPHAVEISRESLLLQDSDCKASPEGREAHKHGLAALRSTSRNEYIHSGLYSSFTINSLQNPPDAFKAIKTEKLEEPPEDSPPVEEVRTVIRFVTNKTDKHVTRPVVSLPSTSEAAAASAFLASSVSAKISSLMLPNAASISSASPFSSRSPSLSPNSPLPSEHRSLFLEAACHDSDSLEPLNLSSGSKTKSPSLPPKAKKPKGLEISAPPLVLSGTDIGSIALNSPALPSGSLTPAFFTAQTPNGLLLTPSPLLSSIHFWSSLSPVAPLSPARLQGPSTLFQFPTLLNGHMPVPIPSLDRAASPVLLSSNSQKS
Procedure, shortened: as §1

[12] = biological target: T9, FEV (Homo sapiens, UniProt Q99581 1-238)
T9 sequence: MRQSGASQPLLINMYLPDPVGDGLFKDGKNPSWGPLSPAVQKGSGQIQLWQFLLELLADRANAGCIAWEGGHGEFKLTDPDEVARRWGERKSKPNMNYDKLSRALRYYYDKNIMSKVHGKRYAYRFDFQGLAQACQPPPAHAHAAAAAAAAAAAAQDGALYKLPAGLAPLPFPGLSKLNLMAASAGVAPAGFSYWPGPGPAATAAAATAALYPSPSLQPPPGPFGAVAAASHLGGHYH
Procedure, shortened: as §1

[13] = biological target: T10, ELF3 (Homo sapiens, UniProt P78545 1-371)
T10 sequence: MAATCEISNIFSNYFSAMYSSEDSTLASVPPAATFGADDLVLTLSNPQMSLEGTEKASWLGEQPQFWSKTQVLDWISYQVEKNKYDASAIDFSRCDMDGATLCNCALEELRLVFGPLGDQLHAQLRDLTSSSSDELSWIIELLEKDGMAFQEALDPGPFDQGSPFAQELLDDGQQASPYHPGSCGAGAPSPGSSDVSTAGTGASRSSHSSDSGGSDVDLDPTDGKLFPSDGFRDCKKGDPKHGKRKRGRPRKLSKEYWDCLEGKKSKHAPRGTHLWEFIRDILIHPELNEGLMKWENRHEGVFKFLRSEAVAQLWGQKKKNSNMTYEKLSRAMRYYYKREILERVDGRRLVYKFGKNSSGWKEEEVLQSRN
Procedure, shortened: as §1

[14] = biological target: ETV1 (Homo sapiens, UniProt P50549 1-477)
Procedure, shortened: as §1

[15] = biological target: T11, ETS2 (Homo sapiens, UniProt P15036 1-469)
T11 sequence: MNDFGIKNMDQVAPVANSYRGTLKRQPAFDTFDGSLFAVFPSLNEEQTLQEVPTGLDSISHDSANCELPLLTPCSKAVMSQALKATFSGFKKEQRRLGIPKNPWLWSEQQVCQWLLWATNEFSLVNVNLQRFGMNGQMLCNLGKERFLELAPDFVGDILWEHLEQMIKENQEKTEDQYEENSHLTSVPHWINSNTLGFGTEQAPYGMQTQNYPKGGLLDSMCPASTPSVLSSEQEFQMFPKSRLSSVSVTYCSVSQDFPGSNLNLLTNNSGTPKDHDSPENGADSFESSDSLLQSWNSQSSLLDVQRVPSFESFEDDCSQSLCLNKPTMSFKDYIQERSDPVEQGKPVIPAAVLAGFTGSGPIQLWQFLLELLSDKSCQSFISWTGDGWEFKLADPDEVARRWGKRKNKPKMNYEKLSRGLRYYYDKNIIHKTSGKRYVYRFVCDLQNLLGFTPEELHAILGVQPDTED
Procedure, shortened: as §1

[16] = biological target: T12, ELF5 (Homo sapiens, UniProt Q9UKW6-2 1-255)
T12 sequence: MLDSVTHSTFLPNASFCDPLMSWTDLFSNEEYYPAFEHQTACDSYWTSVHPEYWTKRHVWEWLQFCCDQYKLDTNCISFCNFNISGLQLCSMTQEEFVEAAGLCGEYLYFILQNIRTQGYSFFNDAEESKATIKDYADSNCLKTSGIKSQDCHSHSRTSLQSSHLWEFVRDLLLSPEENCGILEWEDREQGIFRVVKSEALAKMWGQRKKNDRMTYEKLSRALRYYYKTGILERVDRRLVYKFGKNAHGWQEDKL
Procedure, shortened: as §1

[17] = biological target: ETV6 (Homo sapiens, UniProt P41212 1-452)
Procedure, shortened: as §1

Chain of ETV1 (P50549 whole entry): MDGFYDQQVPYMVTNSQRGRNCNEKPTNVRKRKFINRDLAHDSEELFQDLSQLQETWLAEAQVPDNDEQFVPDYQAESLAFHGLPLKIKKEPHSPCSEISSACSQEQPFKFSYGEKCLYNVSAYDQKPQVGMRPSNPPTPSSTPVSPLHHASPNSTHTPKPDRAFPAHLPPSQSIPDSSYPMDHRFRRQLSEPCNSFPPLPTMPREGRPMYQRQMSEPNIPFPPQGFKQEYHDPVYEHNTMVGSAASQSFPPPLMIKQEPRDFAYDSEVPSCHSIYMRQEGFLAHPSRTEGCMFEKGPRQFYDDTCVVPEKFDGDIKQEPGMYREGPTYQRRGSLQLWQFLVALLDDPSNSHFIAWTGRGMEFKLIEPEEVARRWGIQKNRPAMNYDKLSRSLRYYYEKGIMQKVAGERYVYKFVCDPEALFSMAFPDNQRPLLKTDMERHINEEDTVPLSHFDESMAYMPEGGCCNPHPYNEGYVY
Chain of SPIB (Q01892 whole entry, the tested form may be a part): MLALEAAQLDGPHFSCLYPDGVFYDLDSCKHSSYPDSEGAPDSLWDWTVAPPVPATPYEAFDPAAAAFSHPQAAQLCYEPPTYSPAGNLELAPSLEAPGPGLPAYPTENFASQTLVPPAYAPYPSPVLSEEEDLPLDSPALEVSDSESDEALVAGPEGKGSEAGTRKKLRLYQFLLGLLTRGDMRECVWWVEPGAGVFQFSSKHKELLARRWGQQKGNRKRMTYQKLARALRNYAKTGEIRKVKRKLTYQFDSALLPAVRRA
Chain of ETV6 (P41212 whole entry): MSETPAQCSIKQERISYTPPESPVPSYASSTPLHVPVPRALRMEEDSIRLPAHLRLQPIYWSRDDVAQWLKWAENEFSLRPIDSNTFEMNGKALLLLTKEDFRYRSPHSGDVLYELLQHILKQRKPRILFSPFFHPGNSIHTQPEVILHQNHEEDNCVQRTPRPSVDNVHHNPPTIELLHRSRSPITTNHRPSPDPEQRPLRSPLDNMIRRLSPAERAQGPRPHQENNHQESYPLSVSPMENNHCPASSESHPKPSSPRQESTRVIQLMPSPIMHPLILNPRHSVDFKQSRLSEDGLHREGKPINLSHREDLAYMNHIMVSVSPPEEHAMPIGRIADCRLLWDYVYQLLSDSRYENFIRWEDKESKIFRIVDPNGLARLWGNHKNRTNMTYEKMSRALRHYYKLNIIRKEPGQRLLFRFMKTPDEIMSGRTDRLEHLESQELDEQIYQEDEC
Chain of CRX (O43186 whole entry): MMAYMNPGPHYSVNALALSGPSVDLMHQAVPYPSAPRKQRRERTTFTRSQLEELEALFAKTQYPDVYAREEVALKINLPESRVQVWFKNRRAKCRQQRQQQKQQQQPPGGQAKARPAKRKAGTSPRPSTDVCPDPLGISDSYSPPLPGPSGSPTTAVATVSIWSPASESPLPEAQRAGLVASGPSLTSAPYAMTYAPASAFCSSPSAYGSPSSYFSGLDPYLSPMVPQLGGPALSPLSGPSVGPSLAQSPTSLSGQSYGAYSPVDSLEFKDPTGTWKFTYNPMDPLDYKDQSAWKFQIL

GCAGAT
binding signal [1]: 1.02 fold enrichment (6-mer frequency, TF over GST control)
binding signal [2]: 1 fold enrichment (6-mer frequency, TF over GST control)
binding signal [3]: 1.04 fold enrichment (6-mer frequency, TF over GST control)
binding signal [4]: 1.17 fold enrichment (6-mer frequency, TF over GST control)
binding signal [5]: 1.21 fold enrichment (6-mer frequency, TF over GST control)

GTTCGT
binding signal [2]: 1.12 fold enrichment (6-mer frequency, TF over GST control)
binding signal [4]: 1.05 fold enrichment (6-mer frequency, TF over GST control)
binding signal [6]: 1.12 fold enrichment (6-mer frequency, TF over GST control)

GTGCCG
binding signal [2]: 1.03 fold enrichment (6-mer frequency, TF over GST control)
binding signal [4]: 1.01 fold enrichment (6-mer frequency, TF over GST control)

CGCAAT
binding signal [2]: 1.01 fold enrichment (6-mer frequency, TF over GST control)
binding signal [4]: 1.04 fold enrichment (6-mer frequency, TF over GST control)
binding signal [7]: 1.01 fold enrichment (6-mer frequency, TF over GST control)

AGTAGC
binding signal [8]: 1.03 fold enrichment (6-mer frequency, TF over GST control)
binding signal [9]: 1.01 fold enrichment (6-mer frequency, TF over GST control)
binding signal [10]: 1.22 fold enrichment (6-mer frequency, TF over GST control)
binding signal [11]: 1.05 fold enrichment (6-mer frequency, TF over GST control)
binding signal [12]: 1.04 fold enrichment (6-mer frequency, TF over GST control)
binding signal [2]: 1.04 fold enrichment (6-mer frequency, TF over GST control)
binding signal [13]: 1.03 fold enrichment (6-mer frequency, TF over GST control)
binding signal [14]: 1.05 fold enrichment (6-mer frequency, TF over GST control)
binding signal [6]: 1.01 fold enrichment (6-mer frequency, TF over GST control)
binding signal [15]: 1.07 fold enrichment (6-mer frequency, TF over GST control)
binding signal [16]: 1.04 fold enrichment (6-mer frequency, TF over GST control)
binding signal [7]: 1.08 fold enrichment (6-mer frequency, TF over GST control)
binding signal [17]: 1.08 fold enrichment (6-mer frequency, TF over GST control)
